# Pf growth 96h: inhibits malaria parasite growth, 96 h; Potency, µM (doses to about 28.7 µM), without a hit: top-dose activity change, negative = inhibition, actives largely listed as inhibitors; actives 6.9% (n = 320,000); P. falciparum luciferase reporter growth, 96 h
#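 96 h incubation, 37 C, 5% CO2, of luciferase-reporter P. falciparum-infected RBCs (2% hematocrit, 0.05% parasitemia final) with test compounds; endpoint luminescence.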
# HCV inhibitor: HCV inhibition; Huh7.5.1 HCVcc-Cre infection, luciferase reporter, 44 h; Potency, µM (highest dose often 41.8 µM), inactives show at the highest dose activity change, negative = inhibition, most hits filed as inhibitors; actives 3.4% (n = 340,000); AID 651820
#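 Antiviral activity was scored by luciferase reporter output from cells infected with HCVcc-Cre (~0.5 moi) in presence of compound, 44 h infection period, cells seeded 1,000/well 4 h prior.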
# Pf growth 48h: inhibits P. falciparum growth in the first generation, 48 h. actives 5.9% (n = 310,000). P. falciparum luciferase growth in erythrocytes, 48 h. Potency, µM (top dose mostly 28.7 µM), without a hit: at the top dose activity change, negative = inhibition, usual class: inhibitors
#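 Here the parasites carry a stable luciferase gene and grow inside erythrocytes in Albumax-based RPMI medium with compound for one erythrocytic cycle. Activity is scored as loss of luminescent signal.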
# AMA1 RON2 block: AMA1-RON2 (P. falciparum) interaction inhibition; actives 0.2% (n = 360,000); AlphaScreen AMA1-biotinylated RON2 peptide binding; Potency, µM (top dose mostly 58.2 µM), for the others: at the highest dose activity change, negative = inhibition, hits mostly inhibitors;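 note: 0% = vehicle wells and -100% = peptide control; nearly all actives have a fitted effect of over 45% in size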
#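 AMA1 (3D7) with his tag at 25 nM final met compounds first, then biotinylated RON2 peptide at 25 nM; detection used donor plus acceptor beads, 10 µg/mL apiece, read by AlphaScreen after 30 min at room temperature.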
# * marks the source's active call; other numbers are inactive results; u = inconclusive; x = no result shown; [ ] = another dose, or the depositor's remark. Sampled rows, rich in hits. Any-hit rate of the full collection: about 11%. Calls come from the whole dose curve; as a rule, active = well fitted curve in the direction sought with a large enough effect; inconclusive = small, poorly fitted or top-dose-only effect, or another doubt; inactive = no such curve, though single readings can be large; an effect the other way counts as inactive or inconclusive. Unless noted, % is set by controls: 0 for no effect and ±100 for the full control effect; potency is the fitted concentration of half-maximal effect.
SMILES,Pf growth 96h,HCV inhibitor,Pf growth 48h,AMA1 RON2 block
Cn1cc(C(=O)NCC2COc3ccccc3O2)c(=O)c2cc(S(=O)(=O)N3CCCCC3)ccc21 (centres undefined),x,2.1%,11.7µM*,-17.1%
CCn1c(C)c(C)c2cc(C(=O)NC3CCCCCC3)ccc21,24.6%,u,u,-3.4%
O=C(COC(=O)CC12CC3CC(CC(C3)C1)C2)Nc1cccnc1Cl,29.4%,18.7%,-1.4%,-3.5%
COc1ccccc1NC(=O)Cn1c(C)nc2c(sc(=S)n2Cc2ccco2)c1=O,u,12.6µM*,-8.5%,-8.5%
Cc1cc(=O)n2c(sc3ccccc32)c1C#N,47.7%,-18.3%,19.0%,9.0%
CCC(C(=O)C(C)C(O)C(C)CCc1ccc(C)c(O)c1C(=O)O)C1OC(CC)(C2CC[C@@](O)(CC)C(C)O2)CC1C (some centres undefined),0.379µM*,x,0.379µM*,x
O=C(Nc1ccc(Oc2c(F)c(F)c(F)c(F)c2F)cc1)OC1CCN2Cc3ccccc3N=C12 (centres undefined),2.62µM*,3.16µM*,u,0.0%
CCN(CC)c1ccc(NC(=S)NC(=O)C2CCC2)cc1,11.7µM*,u,-28.7%,-12.2%
Cc1ccccc1OCCOC(=O)c1ccc(S(=O)(=O)N2CCCC2)cc1,u,-2.6%,u,49.5%
N#Cc1c(C(F)(F)F)cc(-c2ccccc2)nc1SCc1nc(N)nc(N2CCOCC2)n1,u,5.3%,u,12.8%
CCCOc1ccc(C(=O)NNC(=S)NC(=O)c2cc(-c3ccc(Cl)cc3)nc3ccccc23)cc1,8.0%,15.8µM*,u,170.1%
O=C(c1ccc(Cn2c(=S)[nH]c3ccccc3c2=O)cc1)N1CCN(c2ccccn2)CC1,u,11.2µM*,u,48.4%
Cc1ccccc1-n1c(SCC(=O)N/N=C/c2sccc2C)nc2ccccc2c1=O,u,32.2%,u,-0.9%
CCOC(=O)c1c(C)n(C)c2ccc(OC)c(NC(=O)CN3CCN(C(=O)c4ccco4)CC3)c12,u,7.3%,5.22µM*,3.1%
CCOC(=O)c1nn(-c2ccccc2F)c(-c2ccccc2)c1C(=O)c1ccccc1,u,u,u,-23.3%
COc1cc(CC2COC(c3ccc(O)c(OC)c3)C2COC(C)=O)ccc1O (centres undefined),10.4µM*,23.6%,-11.9%,u
CC(C)N(C(=O)c1nn(C)c2c1CSc1ccccc1-2)C1CCCCC1,2.08µM*,u,-23.5%,13.6%
CC(C(=O)NCCc1ccc(Cl)cc1)n1c(=O)c2cccn2c2cccnc21 (centres undefined),13.2%,11.2µM*,1.4%,-1.9%
CN(C)S(=O)(=O)c1ccc(N2CCCC2)c(C(=O)N2CCN(S(=O)(=O)c3ccc(F)c(F)c3)CC2)c1,x,-4.2%,x,-8.1%
Cc1cccc(NC(=O)CN(C)C(=O)Cc2ccc(-c3ccccc3)cc2)c1C,x,x,x,8.3%
CCOc1ccccc1-n1c(N)c(C(N)=O)sc1=S,1.65µM*,2.9%,28.1%,19.5%
C=CCc1cc(C)ccc1OCCOCCC(C(=O)OCC)C(=O)OCC,11.7µM*,1.3%,-21.3%,83.4%
O=[N+]([O-])c1cccc(C=NN2CCCCCC2)c1,x,u,x,17.8µM*
C#CCOc1ccccc1CNC1CCN(Cc2ccccc2)CC1,13.1µM*,u,9.28µM*,6.9%
COc1ccc(-c2nnc(Nc3ccc(OC)c(C(=O)N4CCCCC4)c3)c3ccccc23)cc1,u,u,5.22µM*,-21.2%
SMILES,Pf growth 96h,HCV inhibitor,Pf growth 48h,AMA1 RON2 block
Cc1cccc(C(=O)Nc2cc(S(=O)(=O)N3CCOCC3)ccc2N2CCCCC2)c1,u,u,7.38µM*,5.7%[11.6 µM]
COc1cc2c(cc1N/C=C(\C#N)c1nc(-c3ccccc3)cs1)oc1ccccc12,u,14.2%,-4.7%,4.2%
O=c1[nH]c(=O)n(Cc2ccccc2)c2c1CCC2,x,6.5%,1.0%,-1.0%
CC[n+]1c(C=C2C=C(C)OC(C)=C2)sc2ccccc21,u,2.51µM*,u,1.4%
CCOc1ccccc1/C=N/Nc1ccc(Cl)nn1,-28.5%,u,x,-7.3%
COc1ccc(N(C)S(=O)(=O)c2cccc(C(=O)OC(C)C(=O)NC3CCCCC3C)c2)cc1 (centres undefined),21.1%,-17.4%,11.7µM*,10.4%
COC1OCC(O)C(NC(=O)N(C)N=O)C1O (centres undefined),x,x,x,-0.6%
CCOc1ccc(C(=O)NCCNC(=O)c2ccc(OCC)cc2)cc1,7.5%,9.7%,u,-4.3%
COc1ccccc1CNC(=O)c1ccc(N2CCOCC2)c([N+](=O)[O-])c1,u,u,12.3%,7.2%
COc1ccc(Cl)cc1C(=O)NCC(c1ccco1)N(C)C (centres undefined),-4.8%,-21.9%,4.4%,2.3%
CCn1c(=S)sc2c(=O)n(CC(=O)Nc3ccccc3C(F)(F)F)c(C)nc21,54.0%,-4.0%,-17.7%,-1.5%

# High-throughput results deposited in PubChem BioAssay by National Center for Advancing Translational Sciences (NCATS).
